For experiment [1], the target named is T1, ETS1 (UniProt P14921).
T1 sequence: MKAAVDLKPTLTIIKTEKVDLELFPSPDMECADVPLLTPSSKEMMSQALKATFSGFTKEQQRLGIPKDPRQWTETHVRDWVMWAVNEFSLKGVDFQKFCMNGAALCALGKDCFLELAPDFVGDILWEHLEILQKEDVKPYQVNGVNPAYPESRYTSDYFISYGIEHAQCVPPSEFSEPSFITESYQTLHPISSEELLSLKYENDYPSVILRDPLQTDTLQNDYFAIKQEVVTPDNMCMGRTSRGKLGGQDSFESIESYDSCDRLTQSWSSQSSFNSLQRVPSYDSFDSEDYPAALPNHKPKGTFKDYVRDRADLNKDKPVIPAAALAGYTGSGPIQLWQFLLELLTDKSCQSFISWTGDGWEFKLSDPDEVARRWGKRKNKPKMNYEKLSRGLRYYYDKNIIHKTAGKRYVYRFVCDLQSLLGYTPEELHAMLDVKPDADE
The experiment in a line: ETS1 binding intensity (PBM fluorescence), ETS1 alone (arbitrary fluorescence units); higher = stronger binding. The following applies: ETS1 concentration 1 nM; RUNX1 concentration 0 nM.

A further experiment concerns the target RUNX1 (UniProt Q01196). The experiment in a line: RUNX1 binding intensity (PBM fluorescence), RUNX1 alone (arbitrary fluorescence units); higher = stronger binding. The following applies: RUNX1 concentration 2 nM; ETS1 concentration 0 nM. As to the method: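 Cooperative gcPBM on 36-bp genomic probes with neighbouring ETS1 and RUNX1 sites. Recombinant human RUNX1 (2 nM) was incubated alone or with ETS1 (25 nM) and detected with anti-RUNX1 antibody plus Alexa488 secondary. Values are medians over 4 replicate spots; the RUNX1+ETS1 data were normalised to the RUNX1-only data. The probes sit in constant array flanks that are not printed.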

In experiment [2] the target is T1, ETS1. The experiment is described as follows: ETS1 binding intensity (PBM fluorescence) in presence of RUNX1, normalised to ETS1-only experiment (arbitrary fluorescence units); higher = stronger binding. The following applies: ETS1 concentration 1 nM; RUNX1 concentration 25 nM.
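Throughout, for RUNX1 binding intensity (PBM fluorescence), RUNX1 alone: Full-length recombinant human RUNX1 bound to double-stranded 36-bp genomic probes on a high-density microarray, scored as Alexa488 fluorescence per spot via anti-RUNX1 antibody, median of four replicate spots.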

Chain of RUNX1 (Q01196 whole entry): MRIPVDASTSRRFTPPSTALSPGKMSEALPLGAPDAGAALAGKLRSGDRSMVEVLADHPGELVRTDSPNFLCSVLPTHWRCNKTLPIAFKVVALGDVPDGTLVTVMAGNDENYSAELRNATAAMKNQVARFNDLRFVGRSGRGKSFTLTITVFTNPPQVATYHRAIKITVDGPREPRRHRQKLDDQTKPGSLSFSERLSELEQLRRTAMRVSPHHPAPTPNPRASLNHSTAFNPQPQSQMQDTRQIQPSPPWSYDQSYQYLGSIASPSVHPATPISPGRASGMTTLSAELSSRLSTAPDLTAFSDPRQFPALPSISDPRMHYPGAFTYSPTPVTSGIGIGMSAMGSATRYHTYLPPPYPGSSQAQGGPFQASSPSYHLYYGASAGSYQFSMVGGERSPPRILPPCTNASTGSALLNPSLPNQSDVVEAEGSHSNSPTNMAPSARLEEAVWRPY

Regarding CCGCCGACACACTTCCGGCGGCCACCACAGGGTATT, the ETS1 binding intensity with ETS1 [1] worked out at 3140; in the experiment with ETS1 [2], 3660. Also, in the experiment with RUNX1, the RUNX1 binding intensity stood at 795.

Regarding GAGGCAGGCGGATGTCAGTGTGGTTAGAGCACAGTG, the ETS1 binding intensity with ETS1 [1] was found to be 1170; with ETS1 [2] it was 3310. The RUNX1 binding intensity in the experiment with RUNX1 is 782.

Regarding GCTGGGGCAGGAAGCTTCTAGGCCACAGACAGGACG, the ETS1 binding intensity was found to be 1190 with ETS1 [1] and 1360 with ETS1 [2]. In addition, the RUNX1 binding intensity in the experiment with RUNX1 amounted to 711.

For the sequence CAGAGGAGGAAGAGGAAGCCACAGCGATAGGGTCAC, the results for the ETS1 binding intensity with ETS1 [1] and with ETS1 [2] were 522 and 520, respectively.

Consider CCAGCCACTTCCGCTCGTCCGCCTAATACCGCGCCT, for which the ETS1 binding intensity was 2130 in the experiment with ETS1 [1] and 2430 in the experiment with ETS1 [2]. In the experiment with RUNX1, this sequence came in with an RUNX1 binding intensity of 1420.

For GCAGAAGGAAGTGTGGCTTGGCGCGGTGGCTCACAC, the ETS1 binding intensity with ETS1 [1] came to 475; with ETS1 [2], 405.

Regarding GCCACACCCCCTTCCTGTTGTGTGTGGGGATTCATG, the ETS1 binding intensity with ETS1 [1] is 744; in the experiment with ETS1 [2], 696.

Take GGTTTCACTTCCTGCGTTGGGCCTTGTGGCCTCCTT: the ETS1 binding intensity amounted to 783 with ETS1 [1] and 787 with ETS1 [2].

Regarding TGGGCCAGCACGTCCGGGTGGTCAGGACGCGCGCTT, the ETS1 binding intensity stood at 458 with ETS1 [1] and 451 with ETS1 [2].

Take GATGCTTGTTCAGGATGCGGTTTCTTGCAGCAAGTT: the ETS1 binding intensity is 674 with ETS1 [1] and 2380 with ETS1 [2]. In the experiment with RUNX1, this sequence returned an RUNX1 binding intensity of 3420.

Consider AGTGTAAACACGGAAGTGGCCGCAGGGGTGGGGGAT, for which the ETS1 binding intensity in the experiment with ETS1 [1] was 1820; with ETS1 [2] it was 2690.

Consider GGGCTTCCGGCTGAACCCATGGCTGCGGGCTGTGCT, for which the ETS1 binding intensity with ETS1 [1] was determined as 445; with ETS1 [2], 329.

ACCATATCCTGAGAATGAACCATGTGGTGGATGCAC: the ETS1 binding intensity in the experiment with ETS1 [1] was 519; with ETS1 [2] it was 487. The sequence further had an RUNX1 binding intensity with RUNX1 of 795.

In the case of ACAGAGAAGCTTCCTATTGTGGGATTCACCACCACC, the results for the ETS1 binding intensity with ETS1 [1] and in the experiment with ETS1 [2] were 623 and 705, respectively. The same sequence returned an RUNX1 binding intensity in the experiment with RUNX1 of 735.

Regarding CCCTGCCATTTCCTGCCCAATACCGCGTATGCAACT, the ETS1 binding intensity came out at 1630 with ETS1 [1] and 1700 in the experiment with ETS1 [2]. In the experiment with RUNX1, this sequence yielded an RUNX1 binding intensity of 1780.

For GGTCCAGGAAGACGTCAAGGGCTTGGTTTTGTAAAC, the ETS1 binding intensity with ETS1 [1] turned out to be 505; with ETS1 [2] it was 448.

For the sequence TGAATCATGACAGAGGAAGTGTGGTTCTGTGATTAC, the ETS1 binding intensity with ETS1 [1] amounted to 1760; with ETS1 [2] it was 2090.

As to TGAGAAAGCTATTTCCGCCCACAAAGAGGCAAGTCT, the values for the ETS1 binding intensity with ETS1 [1] and with ETS1 [2] were 1420 and 1370, respectively. In the experiment with RUNX1, this sequence showed an RUNX1 binding intensity of 763.

For the sequence ACGCCGCGCATCCGCGCTTTACGGCGGCCGCAAAAT, the ETS1 binding intensity with ETS1 [1] is 405; in the experiment with ETS1 [2], 563.

Turning to ACCCAGGGGACTTCCTGGCTCAGTGCCACAACCCAG, the values for the ETS1 binding intensity with ETS1 [1] and with ETS1 [2] were 545 and 393, respectively.

As for TTACGACACTTCCGGCGACGCCCCGCAGCCTTCACC, the ETS1 binding intensity with ETS1 [1] was 2890; in the experiment with ETS1 [2], 2740. Further, the RUNX1 binding intensity in the experiment with RUNX1 turned out to be 834.

Take CCCCGTTACGCCCATCCGGCTCCCGCATAGGGCGTC: the ETS1 binding intensity amounted to 442 in the experiment with ETS1 [1] and 402 in the experiment with ETS1 [2].

CTGAGGCGCGCCGGAAGGGCTAGCGGTCCCAGCATA: the ETS1 binding intensity with ETS1 [1] came out at 1280; with ETS1 [2], 1430.

Take ATTACATCCGGGCTCCGCGACACGCCCGAACCACAA: the values for the ETS1 binding intensity with ETS1 [1] and with ETS1 [2] were 549 and 427, respectively.

On to TCCTAGCCATTTCCTATCCACCCTGTGGCTAATTTG, for which the ETS1 binding intensity with ETS1 [1] amounted to 437; with ETS1 [2], 476.

As to GAAGCAGACAGGAAGTGGGTCTGAGCGGTGGAGGGA, the ETS1 binding intensity with ETS1 [1] came to 7670; with ETS1 [2] it was 8610.

As to TAAAGCGGAAGGGGCCGGCTCTGCGGCCTGGCCGCT, the ETS1 binding intensity is 553 with ETS1 [1] and 770 with ETS1 [2].

Turning to GCCCAGTTCTCGCATCCGGTCTGCGGCGCGCTCGGG, the ETS1 binding intensity in the experiment with ETS1 [1] worked out at 4380; with ETS1 [2], 5020.

Consider CTCAGAGGCACCAAGGGAAGTGGTTAAAACAGAAAG, for which the ETS1 binding intensity in the experiment with ETS1 [1] was 677; with ETS1 [2], 1790.

In the case of CGTAGCGAGGAGCGGAAAACGCGGTAACCAAGGCGG, the values for the ETS1 binding intensity in the experiment with ETS1 [1] and with ETS1 [2] were 732 and 1050, respectively.

Consider TCAAGAGGGTGTGGAGGAAGTGGGTTACAAGCACTT, for which the ETS1 binding intensity in the experiment with ETS1 [1] amounted to 1450; in the experiment with ETS1 [2], 1940.

GCCGTGAGAAACATCCTGCCTAACCACCTGACTACA: the ETS1 binding intensity in the experiment with ETS1 [1] was determined as 618; in the experiment with ETS1 [2], 678.

GGGGGCAGGAAGCAGTGCAGCTCCTTAACCCACTTC: the ETS1 binding intensity with ETS1 [1] was determined as 842; with ETS1 [2], 892.

On to GCGATACGAGACTTCCTGCGGGCTCGTGACATCAGC, for which the ETS1 binding intensity in the experiment with ETS1 [1] came out at 518; with ETS1 [2] it was 650.

Regarding CCCGGTGCACCGGATCCGACCACACCCTGGGTGGGC, the figures for the ETS1 binding intensity with ETS1 [1] and in the experiment with ETS1 [2] were 525 and 400, respectively.

Turning to CTCCCCCAGCACATCCTCTGCCACCGCTGCCTTTCC, the ETS1 binding intensity came to 579 with ETS1 [1] and 361 in the experiment with ETS1 [2].

As for AATGTAGGAAATTCCACTGCATAATTTGTGGTAGTG, the ETS1 binding intensity is 478 with ETS1 [1] and 539 with ETS1 [2].

On to GCATGTTCAAAAGGATGTGGGTGCTTACCTAGTGCC, for which the ETS1 binding intensity came out at 956 in the experiment with ETS1 [1] and 1230 with ETS1 [2].

Turning to CTTTTTGATTTCCTCAAGCATCCCACAAATACACAG, the ETS1 binding intensity was found to be 539 with ETS1 [1] and 659 with ETS1 [2].

Consider CTGACAGCTTCCGCACAAAGCGCGGTCTATTTCTCC, for which the ETS1 binding intensity worked out at 405 in the experiment with ETS1 [1] and 544 with ETS1 [2].

Take TGTCAGCTGCGTTTCCGCGGTCGCGGGTGAGTGTGC: the ETS1 binding intensity with ETS1 [1] was determined as 418; in the experiment with ETS1 [2], 588.

Turning to TCACCCTCTCACTTCCTGCGGGTCCCAGGCTCAGGC, the ETS1 binding intensity in the experiment with ETS1 [1] stood at 896; with ETS1 [2], 790.

On to ACAGCATTTCCTGGTGGCCAGATATCTGAGGTTTCA, for which the ETS1 binding intensity in the experiment with ETS1 [1] came to 426; with ETS1 [2], 539.

Take GCTGTTTCCTGCTGATAAAAACACCCCACAACTTCA: the ETS1 binding intensity in the experiment with ETS1 [1] came to 449; in the experiment with ETS1 [2], 510.

In the case of GCTTTTCCGCTCCCAGAGTGCCCCGCCCACAGTTCA, the ETS1 binding intensity with ETS1 [1] came to 477; in the experiment with ETS1 [2], 426.

As for TGGCTTCCTGTCTGTCCTTCATCAGCCCACAGAGGC, the figures for the ETS1 binding intensity with ETS1 [1] and in the experiment with ETS1 [2] were 517 and 529, respectively.

With GAAACCTCACTCTGAGGATGTGGGTTCTGCCTTCTT, the ETS1 binding intensity with ETS1 [1] was determined as 522; with ETS1 [2] it was 1710.

CAGCAAGCGTCCAGGAAGTGTGTGGGGGAGGTGTGG: the ETS1 binding intensity in the experiment with ETS1 [1] was 2010; with ETS1 [2] it was 1920.

For the sequence CCAGAAAGCTCCTCCTTCCGCCACAACACGATCACT, the ETS1 binding intensity in the experiment with ETS1 [1] was 538; in the experiment with ETS1 [2], 451.

(Values after the supplement of paper PMC10681739.)
